Assay [1] can be described thus: compound effects on lung adenocarcinoma cell viability – A549, calcein-AM fluorescence, 48 h, basal, profiling panel (AID 1162). The note with it: higher = more signal.
Assay [2] can be described thus: compound effects on differentiated 3T3-L1 adipocyte viability – cell-based, 3T3-L1 adipocytes, calcein-AM fluorescence, 48 h, basal, profiling panel (AID 1163). The settings on record: 3T3-L1 adipocytes viability, higher = more signal.
Assay [3] in a line: compound effects on hepatocellular carcinoma cell viability – HepG2, calcein-AM fluorescence, 48 h, basal, profiling panel (AID 1164). The settings on record: higher = more signal.
The nature of assay [4]: compound effects on multiple myeloma cell viability – MM1S, calcein-AM fluorescence, 48 h, basal, profiling panel (AID 1165).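 Also: viability of MM1S multiple myeloma cells under basal unstimulated conditions.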 The note with it: higher = more signal.
Assay [5] is described as follows: calcein-AM signal in unstimulated myeloma cells – cell-based, calcein-AM fluorescence, 48 h, PK04 Diversity Set, profiling panel (AID 1166).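 Also: cells grown under basal conditions without added stimulus.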 The settings on record: RPMI8226 myeloma viability, higher = more signal.
Assay [6] is described as follows: JC-1 mitochondrial signal, unstimulated HepG2 cells – cell-based, JC-1 fluorescence, 24 h, 100 nL compound, profiling panel (AID 1167). The settings on record: HepG2 mitochondrial potential, higher = more signal.
Assay [7] can be described thus: JC-1 mitochondrial signal, unstimulated adipocytes – cell-based, JC-1 fluorescence, 3T3-L1 adipocytes, 24 h, 100 nL compound, profiling panel (AID 1168). The settings on record: JC-1 mitochondrial fluorescence, higher = more signal, called active from +8 up or from −8 down.
Assay [8] in a line: JC-1 mitochondrial signal, unstimulated myeloma cells – cell-based, JC-1 fluorescence, RPMI8226, 24 h, 100 nL compound, profiling panel (AID 1169). The note with it: JC-1 mitochondrial potential fluorescence, higher = more signal.
The nature of assay [9]: JC-1 mitochondrial signal, unstimulated MM1S myeloma – cell-based, JC-1 fluorescence, 24 h, 100 nL compound, profiling panel (AID 1170). The settings on record: MM1S mitochondrial potential, higher = more signal.
A short description of assay [10]: resazurin metabolic signal in A549 cells – cell-based, resazurin fluorescence, 24 h, PK04 Diversity Set, profiling panel (AID 1171). The settings on record: A549 viability, higher = more signal, called active from +8 up or from −8 down.

Each structure is given as a SMILES string. Active and inactive are the calls of the source.
Also: test concentration not given here.

In the case of `COc1ccc([Si](C)(C)[C@@H]2[C@@H](CC(=O)N3Cc4ccccc4C[C@H]3CO)O[C@]3(C(=O)N(Cc4cccc(N5C(=O)c6cccc7cccc5c67)c4)c4ccccc43)[C@H]2C)cc1`, the z-score was -0.419 in assay [1]; 1.11 in assay [2]; -0.553 in assay [3]; -0.428 in [4]; -1.41 in assay [5]; -0.715 in assay [6]. Moreover, the z-score in assay [7] was 1.14 (inactive); in [8], -0.98; in assay [9] it was -1.36; in [10] it was -1.28 (inactive).

In the case of `C=CCN1C(=O)[C@@]2(O[C@@H](CCn3cc([C@H](O)c4ccccc4)nn3)[C@H]([Si](C)(C)c3ccc(OC)cc3)[C@H]2C)c2cc(N3CCC3=O)ccc21`, the z-score in assay [1] is 0.36; in assay [2], 0.977; in [3], 0.0404; in [4], -1.12; in [5], -2.81; in assay [6], 2.18. The z-score in assay [7] was 0.385 (inactive); in assay [8], -1.01; in assay [9] it was 0.219; in assay [10] it was -1.35 (inactive).

Regarding `CC(C)C(=C=CC[C@H](O)c1ccc(OCCO)cc1)C[C@H](O)c1ccccn1`, the z-score in assay [1] was 1.84; in [2], -0.245; in assay [3] it was 1.34; in assay [4], -1.86; in [5], -0.121; in assay [6] it was 0.421. The z-score in assay [7] is -0.0235 (inactive); in [8], -0.479; in assay [9], -0.5; in [10] it was 1.15 (inactive).

For the compound `CCOC(=O)C1=C[C@@H](c2ccccc2)N(S(=O)(=O)c2ccc(C)cc2)[C@H]1c1ccccc1Cl`, the z-score was -0.968 in assay [1]; -0.426 in assay [2]; 0.0009 in [3]; -0.938 in [4]; -0.435 in assay [5]; 2.6 in [6]. The z-score was 0.422 (inactive) in assay [7], 1.01 in assay [8], 0.38 in [9] and 1.09 (inactive) in assay [10].

As for `Cc1ccc(S[C@]2(C(=O)NCC(F)(F)F)CC(=O)N(Cc3ccccc3C(F)(F)F)[C@@H]2c2ccc(CO)cc2I)cc1`, the z-score in assay [1] is 1.45; in [2], -0.438; in assay [3] it was 0.707; in assay [4], -1.56; in [5], -1.71; in assay [6], 0.16. For the same compound, the z-score in assay [7] is 0.0898 (inactive); in assay [8], -0.597; in assay [9], -2.22; in [10] it was 0.328 (inactive).

As to `O=C(NCc1ccccc1)[C@@H]1c2ccccc2C(=O)N(Cc2ccccc2C(F)(F)F)[C@H]1c1ccc(CO)cc1`, the z-score is 0.369 in assay [1]; 0.275 in assay [2]; 1.53 in [3]; 0.0209 in assay [4]; -0.133 in assay [5]; 2.36 in [6]. Also, the z-score is -0.182 (inactive) in assay [7], 0.744 in assay [8], -0.962 in assay [9] and -0.307 (inactive) in assay [10].

As for `C=CC[C@]1(C(=O)O)COC(c2ccc(OCCCO)cc2)=N1`, the z-score in assay [1] was 0.083; in assay [2], -0.206; in assay [3], -0.148; in assay [4] it was -0.0046; in [5], -0.571; in assay [6] it was 0.0919. For the same compound, the z-score in assay [7] is 0.224 (inactive); in assay [8] it was -0.0187; in assay [9], -0.116; in assay [10], -0.408 (inactive).

Turning to `CC(CO)N1C(=O)[C@@H]2[C@H]3C(=O)OCC=C[C@H]3OC23C=CCN(Cc2ccccc2)C(=O)[C@@H]13` (stereo not given in full), the z-score in assay [1] was -0.0849; in assay [2], 0.847; in [3], -1.35; in assay [4], 1.17; in [5], 0.0239; in assay [6] it was -0.378. Further, the z-score in [7] was 0.508 (inactive); in [8], -0.0286; in assay [9] it was 0.491; in assay [10], 0.881 (inactive).

As to `COC(=O)[C@H](Cc1ccccc1)N1CC(/C=C/C2CC2)=C[C@H]1[C@H](O)Cc1ccccc1`, the z-score in assay [1] was 0.13; in [2] it was -0.0604; in assay [3], -0.551; in assay [4] it was -3.38; in assay [5] it was -3.98; in assay [6] it was -2.09. Further, the z-score was 0.128 (inactive) in assay [7], -1.19 in assay [8], -3.06 in assay [9] and -0.395 (inactive) in assay [10].

As to `CC1=C[C@@]2(CO)C(=O)[C@]3(CO3)[C@@H]1[C@H]1[C@]2(C)C=C(CO)C(=O)[C@]12CO2`, the z-score in [1] was 0.23; in assay [2], 0.263; in [3], -0.164; in assay [4], -3.33; in [5] it was -0.753; in assay [6], -0.38. Moreover, the z-score in [7] is -0.311 (inactive); in assay [8] it was 0.249; in assay [9], -2.11; in assay [10] it was 0.474 (inactive).

In the case of `CC(C)C[C@@H]1NC(=O)[C@@H]2C[C@H](C(=O)NCCCCCN)[C@H](c3ccc(O)cc3)N2C1=O`, the z-score was 0.0318 in assay [1]; 0.484 in assay [2]; -0.354 in [3]; -0.0387 in [4]; 0.286 in assay [5]; -0.502 in assay [6]. In addition, the z-score was -0.259 (inactive) in assay [7], 0.7 in assay [8], 0.698 in [9] and -0.676 (inactive) in assay [10].

For `O=C1NC(=O)C2C1C=CC(C(O)c1cccc3ccccc13)N2Nc1ccc(Cl)cc1Cl` (stereo not given), the z-score is -2.6 in assay [1]; -0.132 in [2]; -2.76 in [3]; -3.71 in [4]; -4.17 in [5]; -4.07 in assay [6]. Further, the z-score was -1.1 (inactive) in assay [7], -0.962 in assay [8], -0.213 in [9] and -0.993 (inactive) in assay [10].

As to `CC(C)Cc1ccc(CN2CC[C@@H](NC(=O)Nc3ccccc3)C2)cc1`, the z-score in [1] is -4.11; in [2], -1.07; in assay [3] it was -4.91; in assay [4] it was -3.11; in [5] it was -4.03; in assay [6] it was -2.75. Besides, the z-score in assay [7] was 0.465 (inactive); in [8] it was -1.11; in [9], -3.26; in [10], -2.79 (inactive).

Turning to `O=C1O[C@H](c2ccccc2)[C@H](c2ccccc2)N2[C@H]1[C@@H](C(=O)Nc1nc3ccccc3s1)[C@]1(C(=O)Nc3ccc(C#CC4(O)CCCCCC4)cc31)[C@H]2c1ccccc1OCCO`, the z-score in assay [1] is -0.744; in assay [2], 0.248; in assay [3], -1.54; in assay [4] it was -3.44; in [5], -4.15; in assay [6], -2.82. The z-score in assay [7] was 2.18 (inactive); in assay [8], -0.951; in assay [9], -1.5; in assay [10], -2.21 (inactive).

`CCCCC=C[C@@H](NC(=O)c1ccc(-c2ccccc2)cc1)c1ccccc1`: the z-score is -1.58 in [1]; -0.768 in assay [2]; -1.47 in assay [3]; -0.795 in assay [4]; -2.1 in assay [5]; -4.15 in assay [6]. The z-score in assay [7] is 0.045 (inactive); in assay [8], -0.741; in [9], -0.819; in assay [10], -0.305 (inactive).
